Our source for the Potency and activity change, negative = inhibition values is PubChem BioAssay (NCATS).

A short description of assay [1]: Cytotoxicity counterscreen for inhibitors of SARS-CoV-2 cell entry (AID 1645845). Further: nearly all actives have a fitted effect of over 50% in size. In outline:
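ATP-content luminescence (ATPLite 1step, 15 min RT) read after 48 h compound exposure of Expi293F cells stably expressing human ACE2; normalized to cells-only wells and media-only wells.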

Assay [2] is described as follows: Primary qHTS to identify inhibitors of SARS-CoV-2 cell entry (AID 1645846). Further: nearly all actives have a fitted effect of over 45% in size. As to conditions: activity change, negative = inhibition: at 57.1 µM (top of the series) unless noted. The essentials: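 Luminescence readout (Bright-Glo luciferase) 48 h after pseudoparticle addition. HEK293-ACE2 cells, 1500/well; compound pre-incubation 1 h; Normalized to spike PP and bald PP.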
On the technique in general: Quantitative high-throughput screening tests each substance at several concentrations.

Records with an inconclusive call do not appear. A call without a number means that no potency is given here. The source made the active and inactive calls. The call rests on the fitted dose curve.

For `CC1CC(=O)NN=C1c1ccc(NCC(C)(C)NCC(O)COc2cc(Cl)ccc2C#N)cc1` (configuration not stated), the Potency result in assay [1] was “inactive”. Further, the activity change, negative = inhibition in assay [2] is -23.2%.
Consider `CCOc1ccc2nc(S(N)(=O)=O)sc2c1`, for which the Potency entry in assay [1] and in assay [2] was “inactive” in each case.
Take `CC(C)(C)NCC(O)COc1cccc2c1CCC(=O)N2` (configuration not stated): the Potency entry in assay [1] and in assay [2] was “inactive” each time.
As to `CCOC(=O)c1ccc(OC(=O)CCCCCN=C(N)N)cc1`, the Potency result in assay [1] and in assay [2] was “inactive” in each case.
Turning to `COc1ccccc1N1CCN(CCCNc2cc(=O)n(C)c(=O)n2C)CC1`, in assay [1], the Potency entry was “inactive”. In assay [2], the activity change, negative = inhibition is -0.464%.
Turning to `COc1ccccc1OC(=O)Oc1ccccc1OC`, the Potency entry in assay [1] and in assay [2] was “inactive” each time.
